These results are taken from PubChem BioAssay (Tox21).

The nature of experiment [1]: qHTS assay for small molecule agonists of the p53 signaling pathway (AID 651631; calls by dose curve; note: nearly all actives have a fitted effect of over 15% in size). In a few lines:
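p53RE-bla HCT-116 cells; compounds 16 h, 37 °C; LiveBLAzer B/G FRET substrate 2 h RT; fluorescence intensity read-out, qHTS format.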
(In general: qHTS replaces the single test concentration by a dilution series.)

The nature of experiment [2]: qHTS assay for small molecules that induce genotoxicity in human embryonic kidney cells expressing luciferase-tagged ATAD5 (AID 651632). Note: nearly all actives have a fitted effect of over 15% in size. In a few lines: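 HEK293T cells carrying luciferase-tagged ATAD5 were given compound or DMSO vehicle and incubated 16 hr at 37C, 5% CO2. Luciferase activity was read after 30 min at room temperature with Amplite; a rise signals genotoxic stress.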

A short description of experiment [3]: qHTS assay for small molecule agonists of the p53 signaling pathway - cell viability (AID 651633; calls by dose curve;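 note: p53RE-bla HCT reporter cells with a stable beta-lactamase p53 reporter; series mostly up to about 83 µM; nearly all actives have a fitted effect of over 30% in size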). Put shortly: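 p53RE-bla cells, seeded at 4,000 per well and rested 5 h at 37 C/5% CO2, received compounds in DMSO for 16 h at 37 C. CellTiter-Glo was then added, and luminescence was read after 30 min at room temperature to gauge cytotoxicity.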
Experiment [4] in a line: qHTS assay for small molecules that induce genotoxicity in human embryonic kidney cells expressing luciferase-tagged ATAD5 - cell viability (AID 651634; calls by dose curve; note: nearly all actives have a fitted effect of over 25% in size). In a few lines: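 HEK293T cells carrying luciferase-tagged ATAD5, 2,000 cells/well, exposed to compound for 15.5 hr at 37C. Viability read as live-cell protease activity by CellTiter-Fluor fluorescence after 30 min at 37C.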

Experiment [5] can be described thus: qHTS assay to test for compound auto fluorescence at 590 nm (red) in HepG2 cells (AID 720674). Put shortly:
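Rose Bengal sodium served as the red fluorophore standard. HepG2 monolayers (overnight attachment, MEM with 10% FBS) were exposed to test compounds for 1 hr at 37 C and read at Ex 540/Em 590 nm.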

A short description of experiment [6]: qHTS assay to test for compound auto fluorescence at 535 nm (green) in HepG2 cells (AID 720675).
The nature of experiment [7]: qHTS assay to test for compound auto fluorescence at 460 nm (blue) in HEK293 cells (AID 720678). Put shortly: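 HEK293 cells (2,000 per well, medium with 10% dialyzed FBS) attached for 4-5 hr at 37C, then received compound and stood overnight at 37C, 5% CO2. Blue fluorescence was read at Ex/Em 405/460 nm and expressed relative to triamterene.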
Experiment [8] in a line: qHTS assay to test for compound auto fluorescence at 590 nm (red) in HEK293 cells (AID 720679). Put shortly:
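HEK293 cells (2,000/well, medium with 10% dialyzed FBS) attached for 4-5 hr at 37C, received 23 nL compound and were incubated overnight at 37C, 5% CO2. Red fluorescence was then read at 540/590nm Ex/Em, referenced to Rose Bengal sodium.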

Experiment [9] can be described thus: qHTS assay to test for compound auto fluorescence at 535 nm (green) in HEK293 cells (AID 720680).
The nature of experiment [10]: qHTS assay to test for compound auto fluorescence at 460 nm (blue) in HEK293 cell free culture (AID 720681). Put shortly:
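Test compounds were pinned into cell-free culture medium (DMEM with 10% FBS) and fluorescence was read directly at Ex/Em 405/460 nm. Signals were expressed as fluorescence equivalents of triamterene, with DMSO vehicle as control.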

The nature of experiment [11]: qHTS assay to test for compound auto fluorescence at 590 nm (red) in HEK293 cell free culture (AID 720683). In a few lines: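 Tox21 10K library compounds were pinned into cell-free DMEM with 10% FBS and fluorescence was read at excitation 540 nm. Activity is expressed as Rose Bengal sodium equivalency.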
Experiment [12] can be described thus: qHTS assay to test for compound auto fluorescence at 590 nm (red) in HepG2 cell free culture (AID 720684). In a few lines:
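Red fluorescence (540 nm excitation, 590 nm emission) was measured after compound transfer into cell-free MEM supplemented with 10% FBS. Values are equivalencies against Rose Bengal sodium.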

Experiment [13] can be described thus: qHTS assay to test for compound auto fluorescence at 460 nm (blue) in HepG2 cell free culture (AID 720685). Put shortly: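 Compound (23 nL) or DMSO pinned into cell-free MEM with 10% FBS; blue fluorescence read at 405/460 nm excitation/emission, expressed as auto-fluorescence equivalency to triamterene.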
A short description of experiment [14]: qHTS assay to test for compound auto fluorescence at 535 nm (green) in HepG2 cell free culture (AID 720686).
Experiment [15] can be described thus: qHTS assay to test for compound auto fluorescence at 460 nm (blue) in HepG2 cells (AID 720687). Put shortly:
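Cells (2,000/well in MEM with 10% FBS) attached overnight at 37 C, then were exposed to compound or DMSO for 1 hr at 37 C, 5% CO2. Fluorescence read at Ex/Em 405/460 nm, expressed as triamterene-equivalent signal.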

A short description of experiment [16]: qHTS assay for small molecule disruptors of the mitochondrial membrane potential - cell viability (AID 720634; calls by dose curve;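 note: human HepG2 liver cancer cells; series mostly up to about 83 µM; nearly all actives have a fitted effect of over 20% in size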). In a few lines:
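HepG2 cells, 2,000 per well, attached overnight, then treated 1 hr at 37 C, 5% CO2. Viability read as ATP by CellTiter-Glo luminescence after 30 min at room temperature. Read in the same wells as the m-MPI membrane-potential dye assay.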

The nature of experiment [17]: qHTS assay for small molecule disruptors of the mitochondrial membrane potential (AID 720635). Note: potency is the fitted concentration of half-maximal effect. In a few lines: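 HepG2 cells (2,000/well) attached overnight at 37C, then took compound for 1 hr at 37C, 5% CO2. Mito-MPS dye was added for 30 min; fluorescence was read at 490/535 nm (monomers) and 540/590 nm (aggregates).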
In experiment [18] the target is Glucocorticoid receptor (Homo sapiens) (UniProt P04150). Briefly: qHTS assay to identify small molecule agonists of the glucocorticoid receptor (GR) signaling pathway (AID 720691; active = well fitted activation curve with a large enough effect in the signal ratio in the repeat runs, not every such curve was filed as active; the % refers to the signal ratio). In a few lines: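 GR-bla HeLa cells carrying a GRE-driven beta-lactamase reporter, exposed to compounds for 18 h at 37 C. Reporter activation read as fluorescence after 2 h with LiveBLAzer B/G FRET substrate at room temperature.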
Glucocorticoid receptor (Homo sapiens), sequence (P04150 whole entry, looked up): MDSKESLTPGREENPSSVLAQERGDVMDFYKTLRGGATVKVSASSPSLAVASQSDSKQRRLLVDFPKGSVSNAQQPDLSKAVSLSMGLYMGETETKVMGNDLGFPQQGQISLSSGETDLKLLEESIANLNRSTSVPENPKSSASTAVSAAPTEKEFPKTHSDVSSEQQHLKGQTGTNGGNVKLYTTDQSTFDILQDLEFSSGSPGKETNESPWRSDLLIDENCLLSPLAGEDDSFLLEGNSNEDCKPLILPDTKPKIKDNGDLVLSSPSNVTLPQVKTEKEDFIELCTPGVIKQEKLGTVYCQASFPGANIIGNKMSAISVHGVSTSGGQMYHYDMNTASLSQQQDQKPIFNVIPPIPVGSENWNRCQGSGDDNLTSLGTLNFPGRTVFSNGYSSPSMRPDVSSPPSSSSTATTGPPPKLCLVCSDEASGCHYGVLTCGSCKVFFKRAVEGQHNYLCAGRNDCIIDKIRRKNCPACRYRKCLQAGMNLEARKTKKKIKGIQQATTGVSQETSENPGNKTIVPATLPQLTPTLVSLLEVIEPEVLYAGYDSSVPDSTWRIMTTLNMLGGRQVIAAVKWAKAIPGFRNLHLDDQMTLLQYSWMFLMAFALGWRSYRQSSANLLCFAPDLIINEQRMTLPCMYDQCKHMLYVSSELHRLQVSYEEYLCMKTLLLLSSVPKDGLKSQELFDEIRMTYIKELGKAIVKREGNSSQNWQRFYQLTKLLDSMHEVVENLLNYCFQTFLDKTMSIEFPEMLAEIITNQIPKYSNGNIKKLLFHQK

Experiment [19] shares this target. Briefly: qHTS assay to identify small molecule antagonists of the glucocorticoid receptor (GR) signaling pathway (AID 720692; active = well fitted inhibition curve with a large enough effect in the signal ratio in the repeat runs, not every such curve was filed as active; the % refers to the signal ratio). Put shortly: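 GR-bla HeLa cells carrying a GRE-driven beta-lactamase reporter received compound after 4 h plating, then dexamethasone (5 nM final). After 18 h at 37C, the FRET substrate was loaded for 2 h at room temperature and fluorescence read.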

Experiment [20] can be described thus: qHTS assay to test for compound auto fluorescence at 535 nm (green) in HEK293 cell free culture (AID 720682). Put shortly: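 Cell-free medium (DMEM, 10% FBS) receives compound or DMSO by pintool. Plate read directly at Ex 485/Em 535 nm. Signal converted to fluorescein equivalency.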

Where “and” joins values, the source holds several entries; their conditions need not be identical. Identical values can stand only once. Records with an inconclusive call do not appear. Calls of active or inactive are those of the source. Unless noted, calls come from the whole dose curve; as a rule, active = well fitted curve in the direction sought with a large enough effect in the repeat runs; inconclusive = weak or mixed curves; inactive = no such curve, though single readings can be large; an effect the other way counts as inactive or inconclusive.

Consider `CCOC(=O)C(C#N)=C(c1ccccc1)c1ccccc1`, for which the Potency entry in experiment [1], in experiment [2], in experiment [3], in experiment [4], in experiment [5] and in experiment [6] was “inactive” in each case. The Potency entry in experiment [8], in experiment [9], in [11], in [12] and in experiment [14] was “inactive” in each case. Further, the compound was classed as inactive in [7], in experiment [10], in [13] and in experiment [15].

For `Cc1c(OCC(F)(F)F)ccnc1CS(=O)c1nc2ccccc2[nH]1` (stereo not given), the Potency entry in experiment [1], in experiment [2], in experiment [3], in experiment [16], in experiment [5] and in [6] was “inactive” throughout. Further, the Potency result in experiment [8], in [9], in [11], in experiment [12], in experiment [14] and in experiment [18] was “inactive” throughout. The Potency result in experiment [19] is “inactive”. Besides, the Potency in [17] is 54.5 µM (active). For the same compound, the outcome in experiment [7], in [10] and in experiment [13] was inactive.

Turning to `C[Si](C)(C)O[Si](C)(C)C`, the Potency entry in experiment [1], in experiment [2], in [3], in experiment [16], in experiment [17] and in experiment [5] was “inactive” in each case. Also, the Potency result in experiment [6], in [8], in [9], in experiment [11], in experiment [12] and in experiment [14] was “inactive” throughout. In addition, the result in experiment [7], in experiment [10], in [13] and in experiment [15] was inactive.

On to `CCOCCOCCO`, for which the Potency result in experiment [1], in experiment [2], in experiment [3], in experiment [16], in experiment [5] and in experiment [6] was “inactive” throughout. The Potency entry in experiment [8], in [9], in experiment [11], in experiment [12], in experiment [14] and in experiment [18] was “inactive” in each case. Moreover, in [19], the Potency entry is “inactive”. Besides, the call in experiment [10], in [13] and in [15] was inactive.

`Cc1[nH]c(=O)c(C#N)cc1-c1ccncc1`: the Potency entry in experiment [1], in experiment [3], in experiment [4], in experiment [16], in [5] and in experiment [6] was “inactive” each time. The Potency entry in experiment [8], in [9], in [20], in [11], in experiment [12] and in experiment [14] was “inactive” each time. The call in [7], in experiment [10] and in experiment [13] was inactive.

Consider `c1ccncc1`, for which the Potency entry in experiment [1], in experiment [2], in experiment [3], in experiment [16], in [5] and in [6] was “inactive” in each case. For the same compound, the Potency entry in experiment [8], in experiment [9], in [20], in experiment [11], in [12] and in [14] was “inactive” throughout. Moreover, the compound was called inactive in experiment [7], in [10], in [13] and in experiment [15].

For `CCCCC(CC)COC(=O)c1ccc(N(C)C)cc1` (stereo not given), the Potency result in experiment [1], in experiment [2], in experiment [3], in experiment [16], in [5] and in experiment [6] was “inactive” in each case. Also, the Potency result in experiment [8], in [9], in experiment [11], in experiment [12], in experiment [14] and in [18] was “inactive” in each case. Moreover, in [19], the Potency result is “inactive”. Moreover, in experiment [17], the Potency is 8.68 µM (active) and 21.7 µM (active). In addition, the compound was classed as inactive in [10], in experiment [13] and in experiment [15].

On to `CCC(C)(O)CCCC(C)C` (stereo not given), for which the Potency result in experiment [1], in experiment [2], in [3], in experiment [16], in experiment [17] and in experiment [5] was “inactive” each time. The Potency entry in [6], in [8], in experiment [9], in experiment [20], in experiment [11] and in experiment [12] was “inactive” in each case. In addition, the Potency result in experiment [14], in experiment [18] and in [19] was “inactive” throughout. In addition, the call in experiment [10], in experiment [13] and in experiment [15] was inactive.
